Screens: PubChem, The Scripps Research Institute Molecular Screening Center
rCAG binder-1: binds r(CAG) RNA repeats. r(CAG) RNA repeat, TO-PRO-1 dye displacement fluorescence. inhibition, % at 3 µM. actives 1.3% (n = 370,000);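 active = inhibition above the plate cutoff, the mean of all test compounds on that plate plus 3 SD, cut at about 35% in these data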;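 note: higher means more dye released from RNA so lower well fluorescence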
MsrA inhibitor: inhibits bovine methionine sulfoxide reductase A; purified bovine MsrA, absorbance read-out; inhibition, % at 15.5 µM; actives 0.75% (n = 360,000); AID 651718; in the data active = inhibition above about 4.5%
MsrA act: activates bovine MsrA enzyme | actives 0.3% (n = 360,000) | purified bovine MsrA, absorbance read-out | activation, % at 10.6 µM | AID 602163; in the data active = activation above about 7.5%
PG9 binder: PG9 antibody binding by small molecule; actives 0.43% (n = 360,000); AID 624416; TR-FRET gp120-PG9 antibody binding; inhibition, % at 6.7 µM; in the data active = inhibition above about 8.5%
sPLA2-III inh: Inhibits HGIII-sPLA2 liposome hydrolysis, primary screen | Q9NZ20 | QFRET BODIPY PC-A2 liposome hydrolysis, fluorescence | inhibition, % at 12.2 µM | actives 0.56% (n = 370,000) | AID 743126;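 active = inhibition above mean plus 3 SD of compounds lying within the high and low control bounds, cut at about 19% in these data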
Target sequence (Q9NZ20 whole entry, looked up): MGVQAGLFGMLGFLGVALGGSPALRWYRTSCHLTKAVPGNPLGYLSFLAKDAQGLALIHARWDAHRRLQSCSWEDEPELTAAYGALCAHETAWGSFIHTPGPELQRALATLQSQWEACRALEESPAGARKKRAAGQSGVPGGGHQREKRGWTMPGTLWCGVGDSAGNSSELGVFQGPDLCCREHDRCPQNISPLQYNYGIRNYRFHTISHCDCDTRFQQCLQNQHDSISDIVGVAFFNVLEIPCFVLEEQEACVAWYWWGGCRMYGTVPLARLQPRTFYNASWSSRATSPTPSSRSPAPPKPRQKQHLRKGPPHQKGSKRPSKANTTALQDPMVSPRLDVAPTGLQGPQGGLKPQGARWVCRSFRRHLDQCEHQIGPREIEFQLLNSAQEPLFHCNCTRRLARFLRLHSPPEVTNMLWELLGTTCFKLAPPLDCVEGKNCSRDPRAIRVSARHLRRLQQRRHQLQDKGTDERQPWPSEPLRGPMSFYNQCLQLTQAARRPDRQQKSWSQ
rCAG binder conf: r(CAG) RNA repeat binding, confirmation; TO-PRO-1 dye displacement fluorescence; inhibition, % at 3 µM; actives 70% (n = 4,300); shares compounds with rCAG binder-1;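 active = inhibition above a per-plate cutoff, the mean inhibition of sample wells plus 3 SD, cut at about 35% in these data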;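 note: loss of TO-PRO-1 fluorescence as compound displaces dye from 1x1 AA loop RNA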
DNA CAG counter: counter-screen for rCAG RNA binders: DNA CAG dye complex inhibitors; shares compounds with rCAG binder-1; d(CAG) DNA oligo TO-PRO-1 dye displacement, fluorescence; inhibition, % at 3 µM; actives 94% (n = 4,300);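 active = inhibition above its plate's cutoff, the mean test-well inhibition plus 3 SD, cut at about 4.8% in these data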;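 note: hits displace the dye from DNA and so lower well fluorescence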
DNA CAG DR: counter-screen for rCAG binders: inhibitors of DNA CAG TO-PRO-1 complex | DNA CAG/GTC duplex TO-PRO-1 dye displacement fluorescence | shares compounds with rCAG binder-1 | actives 20% (n = 250) | IC50, µM; in the data active = IC50 below about 10 µM
dCAG DNA bind: inhibits DNA CAG/GTC TO-PRO-1 complex, rCAG binder counter-screen; d(CAG) DNA duplex TO-PRO-1 dye displacement, fluorescence; shares compounds with rCAG binder-1; IC50, µM; AID 720649; actives 80% (n = 30)
rCAG binder-2: r(CAG) repeat RNA binding, TO-PRO-1 displacement; shares compounds with rCAG binder-1; r(CAG) RNA TO-PRO-1 dye displacement, fluorescence; IC50, µM; actives 100% (n = 30); AID 720651
Each line names hits and unclear results; the compound was inactive in the other large screens (follow-up assays come after a bar, where shown). This is a sample that favours compounds with a hit; in the whole collection about 3.2% have one here. Unless noted, the rule behind the calls is not given here.

CC(C)c1ccc(NC(=O)CSc2nc3ccsc3c(=O)n2CCC(=O)O)cc1	rCAG binder-1 36 | rCAG binder conf inactive | DNA CAG counter 7.8
COC(=O)c1cc(=O)n(-c2ccc(C(F)(F)F)cc2)[nH]1	rCAG binder-1 61 | rCAG binder conf inactive | DNA CAG counter inactive
CC(C)(C)N(NC(=O)Nc1cccc(F)c1)C(=O)c1ccccc1Cl	none (no result: MsrA inhibitor, MsrA act, PG9 binder)
CC(C)(C)c1ccc(CC(=O)N2CCC2(C)C(=O)NS(=O)(=O)c2cccc(OC(F)F)c2)cc1 (stereo not given)	rCAG binder-1 52.0 | rCAG binder conf 40.9 | DNA CAG counter 9.7
COc1ccccc1C(=O)NNC(=S)NC(=O)c1cc(OC)c(OC)c(OC)c1	none
COc1ccccc1NS(=O)(=O)c1cccc(NC(=O)Nc2cccc(Cl)c2)c1	rCAG binder-1 35.0 | rCAG binder conf inactive | DNA CAG counter 13.4
O=C(O)c1cccc(-n2cccc2C=C2C(=O)c3ccccc3C2=O)c1	rCAG binder-1 57.3 | rCAG binder conf 46.7 | DNA CAG counter 13.6
COC(=O)[C@]12C[C@H](CC(=O)NCc3cccs3)C(=O)N(Cc3ccco3)C1=C[C@H](COCc1ccccc1)O[C@@H]2C	none (no result: MsrA inhibitor, MsrA act, PG9 binder)
COc1ccc(/C=C/C(=O)Nc2ccc(OC)cc2[N+](=O)[O-])cc1	none
COc1ccc(C(C(=O)Nc2c(C)cccc2C)n2c(=O)c(-c3ccco3)nc3ccccc32)cc1 (stereo not given)	rCAG binder-1 38 (no result: MsrA act) | rCAG binder conf inactive | DNA CAG counter 10
O=C(CSc1nnc(-c2ccco2)c(-c2ccco2)n1)c1ccccc1	rCAG binder-1 74.6 | rCAG binder conf 57.5 | DNA CAG counter 26.4
Cc1cc(C)cc(-c2c(C(=O)c3ccc(Br)cc3)[nH]c(N)c2C(=O)NCc2ccc(Cl)cc2)c1	none (no result: rCAG binder-1, MsrA inhibitor, MsrA act, PG9 binder)
Cc1ccc(OCC(=O)Nc2nnc(S(=O)(=O)N3CCCCC3)s2)cc1	rCAG binder-1 50 | rCAG binder conf 41 | DNA CAG counter 18
CC(C)C[C@@H]1COc2cc(Br)ccc2S(=O)(=O)N1Cc1cn(Cc2ccco2)nn1	none (no result: MsrA inhibitor, MsrA act, PG9 binder)
CC(=O)c1c(O)c(C)c(O)c2c1OC1=Cc3c(c(C)nn3C)C(=O)C12C (stereo not given)	none
CCOC(=O)c1c(C)[nH]c(=S)c(C#N)c1-c1ccc(OC)cc1	none
Cc1ccccc1S(=O)(=O)NC(=O)C1(C)CCN1C(=O)Cc1ccc(C(C)(C)C)cc1 (stereo not given)	rCAG binder-1 40.4 | rCAG binder conf inactive | DNA CAG counter 8.7
COc1cc2c(c(OC)c1OC)C1(CCCCC1)CC2NCC=C(C)C (stereo not given)	none (no result: MsrA act)
CC1CCN(S(=O)(=O)c2ccc3c(c2)c(=O)c(C(=O)NCc2cccs2)cn3C)CC1	rCAG binder-1 42.9 | rCAG binder conf inactive | DNA CAG counter 7.5
Cc1ccc([C@H]2C(C(=O)O)=CC[C@@H](c3ccc4c(c3)OCO4)N2S(=O)(=O)c2ccc(C)cc2)cc1	rCAG binder-1 63.4 | rCAG binder conf 61.5 | DNA CAG counter 22.3
Cc1ccc(S(=O)(=O)NC(=O)Cn2nnc(-c3ccccc3)c2COc2ccc3ccccc3c2)cc1	rCAG binder-1 80 | rCAG binder conf 86 | DNA CAG counter 50
Cc1cccc(-n2nc(C)c3c(C(=O)O)cc(-c4cccs4)nc32)c1	rCAG binder-1 81 | rCAG binder conf 74 | DNA CAG counter 34 | DNA CAG DR 6.3 | dCAG DNA bind 1.4 | rCAG binder-2 0.58
CCOC(=O)c1sc(N2C(=O)C(O)=C(C(=O)c3ccco3)C2c2ccc(C)o2)nc1C (stereo not given)	rCAG binder-1 44 | rCAG binder conf 59 | DNA CAG counter 21
CN1CCN(c2ccc3c(c2)Oc2ccccc2CN(Cc2cn(Cc4cccc(C(F)(F)F)c4)nn2)S3(=O)=O)CC1	none (no result: MsrA inhibitor, MsrA act, PG9 binder)
O=C(Nc1ccc(F)cc1Cl)C1CCCN1S(=O)(=O)c1cccc2cccnc12 (stereo not given)	none (no result: MsrA inhibitor, MsrA act, PG9 binder)
COc1ccc(-c2cc(-c3ccccc3)nc3ncnn23)cc1	none
Cc1c(CCC(=O)O)c(=O)oc2cc(OCc3ccccc3Br)ccc12	rCAG binder-1 56 | rCAG binder conf 43 | DNA CAG counter 8.8
COc1ccc(-c2cc(C)nc(SCc3cccc(C(=O)O)c3)n2)cc1	rCAG binder-1 47 | rCAG binder conf 49 | DNA CAG counter 9.7 | DNA CAG DR inactive
O=C(CNC(=O)/C=C/c1ccco1)N=Nc1c(O)[nH]c2ccccc12	rCAG binder-1 34.8 | rCAG binder conf 40.2 | DNA CAG counter 16.8
C=CCN(Cc1ccc2c(c1)OCO2)C(C#CCCCC)C(C)C (stereo not given)	none (no result: rCAG binder-1, MsrA inhibitor, MsrA act, PG9 binder)
Cc1[nH]c(=S)sc1Cc1ccc(Cl)c(Cl)c1	none (no result: MsrA act)
CCOC(=O)c1sc(N2C(=O)C(O)=C(C(=O)c3ccco3)C2c2ccc([N+](=O)[O-])cc2)nc1C (stereo not given)	rCAG binder-1 80 | rCAG binder conf 85 | DNA CAG counter 55
Cc1cc2c(cc(C(=O)O)n2C)s1	none
Nc1ccc(C(=O)Nc2nc3ccccc3s2)cc1	none
COc1ccc(-c2cc(C(=O)N(C3CCCCC3)C3CCCCC3)no2)cc1	none (no result: MsrA inhibitor, MsrA act, PG9 binder)
N#Cc1ccc(OCc2c(-c3ccccc3)nnn2CC(=O)O)cc1	none
N#CC(C#N)=NNc1ccc(S(=O)(=O)N2CCCCC2)cc1	rCAG binder-1 46 | rCAG binder conf 41 | DNA CAG counter 15
COc1cc(/C=C2/C(=O)NN(c3cccc(C)c3)C2=O)cc([N+](=O)[O-])c1O	rCAG binder-1 39 | rCAG binder conf inactive | DNA CAG counter 6.1
CC(C)CCN(C)C1CCN(C(=O)NCc2ccccc2)CC1	none (no result: MsrA inhibitor, MsrA act, PG9 binder)
CN(C(=O)CNC(=O)c1ccccc1OCC(=O)Nc1ccc(Br)cc1)c1ccccc1	none (no result: MsrA inhibitor, MsrA act, PG9 binder)
CCOC(=O)C1(Cc2ccccc2)CCCN(C(=O)COc2ccccc2OC)C1 (stereo not given)	none
CCOc1ccc(-n2c(SCC(=O)Nc3ccc(S(=O)(=O)Nc4nccs4)cc3)nnc2-c2ccc(C(C)(C)C)cc2)cc1	rCAG binder-1 59.5 (no result: MsrA inhibitor, MsrA act, PG9 binder) | rCAG binder conf 55.4 | DNA CAG counter 25.4
Cc1cccc(C)c1NC(=O)C(c1ccccc1)n1c(=O)c(-c2ccco2)nc2ccccc21 (stereo not given)	none (no result: MsrA act)
CC(=O)c1cc(-c2ccccc2)n(CC(=O)NCc2ccc(F)cc2)c1C	none (no result: MsrA inhibitor, MsrA act, PG9 binder)
O=C(O)CCC(=O)Nc1ccc(-c2nc3ccc(C(=O)c4ccccc4)cc3[nH]2)cc1	rCAG binder-1 45, MsrA inhibitor 4.6 | rCAG binder conf 35 | DNA CAG counter 7.9
